Reference: PubChem BioAssay (NCI)
This is part of a sample that, as a whole, favours compounds with a hit. Of some 83,000 tested, about 20% had one in any assay.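 Single-concentration screen, 48 h exposure, 96-well plates. Endpoint: percent growth. Below 10 = active.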 Values without a mark were called inactive. The source made the active and inactive calls.

Each compound was assayed on MDA-MB-468 breast (assay: NCI-60 one-dose screen, 48 h (100 = growth as untreated, 0 = no growth, -100 = all killed)). Settings: 10 µM unless noted.

Row | Compound | growth
1 | N=C(N)Sc1cccc[n+]1[O-] | 62.4%
2 | COC(=O)[C@]12CC[C@@H](C)[C@H](C)[C@@H]1C1=CC[C@@H]3[C@@]4(C)C[C@@H](OC(=O)/C=C/c5ccccc5)[C@H](O)[C@@](C)(CO)[C@@H]4[C@H](O)C[C@@]3(C)[C@]1(C)CC2 | -19.2% (active)
3 | N#Cc1cnn2c(-c3ccc(Cl)cc3)nc(NCCc3ccccc3)nc12 | 110%
4 | COc1ccc(/C(=N\O)c2cc(OC)c(OC)c(OC)c2)c(OC)c1N | 29.2%
5 | CCOC(=O)c1cc2c(n1Cc1cc(OC)cc(OC)c1Br)-c1nc(NC(C)=O)sc1CCC2 | 77.7%
6 | Cc1cc(C)c2c(n1)sc1c(Nc3ccc(O)cc3)ncnc12 | 23.8%
7 | CCc1c2c(nc3ccc(OCc4ccc(B(O)O)cc4)cc13)-c1cc3c(c(=O)n1C2)COC(=O)[C@]3(O)CC | -48.4% (active)
8 | CCC(C)[C@@H]1NC(=O)[C@@H]2CCCN2C(=O)[C@H](Cc2ccccc2)NC(=O)[C@@H]2CCCN2C(=O)[C@H](Cc2ccccc2)NC(=O)[C@@H]2CCCN2C(=O)[C@H](Cc2ccccc2)NC1=O (stereo partly drawn) | 116%
9 | COc1cc(/C=C/C(=O)C2=C(/C=C/c3ccc(O)c(OC)c3)NC(=O)NC2c2ccc(O)c(OC)c2)ccc1O (stereo not drawn) | 88.7%
10 | CN(C)CCOc1ccc(-c2nc3ccc(-c4nc5ccc(N6CCN(C)CC6)cc5[nH]4)cc3[nH]2)cc1 | 40.2%
11 | Nc1ncc(-c2ccc3ncnc(N4CCc5cc(F)c(Cl)cc54)c3c2)cc1CO | -39.8% (active)
12 | COc1ccc(/C=C(/c2ccccc2)[N+](=O)[O-])c(OC)c1 | -56.5% (active)
13 | COc1cc(/C=C\c2cc(OC)c(OC)c(OC)c2)cc(NS(=O)(=O)c2ccc(Cl)cc2)c1OC | 19.1%
